# This is one part of a sample in which hits are shown more often than they occur.
# S aureus helic – S. aureus DNA helicase inhibition; AID 485395; purified S. aureus helicase, fluorescence unwinding assay; hit rate 0.05% among 120,000; inhibition, % (test concentration not listed); in the data active = inhibition above about 25%, passing the limit was not always enough;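 also: 0% = mean of negative control wells and 100% = mean of positive control wells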
# Sa growth inh – S. aureus growth inhibition; S. aureus RN4220 growth, OD600, 20 h, 42 °C; stronger effect = lower value; relative growth, % (no concentration beside the values); hit rate 0.53% among 170,000;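 active = relative growth at most 50% at the other temperature and 20+ points below 30 °C, or under 10% at both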
# * hit, by the source's call; . = no result given.
SMILES,S aureus helic,Sa growth inh
O=c1[nH]c(=O)n([C@H]2C[C@H](O)[C@@H](CO)O2)cc1F,.,-0.6*
Cc1cccc(Cn2nnc3c(=O)[nH]c(C4CCCN(C(=O)c5ccccc5Cl)C4)nc32)c1 (centres undefined),.,93
CO/N=C1\CN(c2nc3c(cc2F)c(=O)c(C(=O)O)cn3C2CC2)CC1CN (centres undefined),.,-1.0*
CCn1c(O)c(N=NS(=O)(=O)c2ccc(C)cc2)c2cc(Cl)ccc21,13,0.8*
Cc1c2oc3c(C)ccc(C(=O)OC(C)C4NC(=O)C(C(C)C)N(C)C(=O)CN(C)C(=O)C5CCCN5C(=O)C(C(C)C)NC4=O)c3nc-2c(C(=O)OC(C)C2NC(=O)C(C(C)C)N(C)C(=O)CN(C)C(=O)C3CCCN3C(=O)C(C(C)C)NC2=O)c(N)c1=O (centres undefined),.,-0.6*
C=CCN(CC=C)S(=O)(=O)c1ccc(C(=O)Nc2nnc(-c3ccc(OC)cc3)o2)cc1,18,89
CCn1cc(C(=O)O)c(=O)c2cc(F)c(N3CCN(C(=O)c4ccc(F)cc4)CC3)cc21,12,17
O=C(Nc1cccc(C(F)(F)F)c1)Nc1ccc2snnc2c1,.,9.9*
COc1ccc(-c2cc(C(F)(F)F)nc(S(C)(=O)=O)n2)cc1,.,28*
Cc1cc(Nc2ccc(Cl)cc2C)nc(-n2nc(C)cc2C)n1,.,18
O=c1oc2ccccc2c(O)c1C=Nc1ccccc1,9,95
CCCCOc1ccc(C(=O)N2CCCCC2CCN2CCOCC2)cc1 (centres undefined),.,100
COC1=CC(=O)c2ccccc2C1=O,29,1.0*
COc1ccc(C(c2ccccc2)N2CCNCC2)cc1 (centres undefined),15,106
COc1cccc(-c2ocnc2C(=O)NC2CCc3ccccc32)c1 (centres undefined),5,101
CC(=O)NCCCCCCNC(C)=O,.,21*
CCc1nnc(SCC(=O)N(CC)Cc2ccccc2)c2cc3occc3n12,6,93
CN(C)C(=O)/C=C/c1ccc2c(c1)OCO2,-1,93
Cn1nnnc1SCC(=O)NN1C(=O)NC(C)(c2ccccc2)C1=O (centres undefined),28,101
CS(=O)(=O)c1ccc([C@@H](O)[C@@H](COC(=O)CN)NC(=O)C(Cl)Cl)cc1,.,52
Cc1ccn2c(=O)cc(COc3ccc4c(c3)OCO4)nc2c1,-10,86
COc1nncc(-c2cnnc(SC)n2)n1,8,0.1*
CCc1nnc(NC(=O)c2c(O)c3ccccc3n(C)c2=O)s1,3,93
CCC(=O)Nc1nnc(-c2ccco2)o1,3,90
Cc1nc(-c2ccccn2)nc(SCC(=O)c2ccccc2)c1Cl,.,106
SMILES,S aureus helic,Sa growth inh
O=C(Nc1ncnc2sccc12)c1cccs1,4,60
CCc1ccc(-c2cc(C)no2)cc1S(=O)(=O)N(C)Cc1ccccc1,12,78
Cc1ccc(NC(=O)Cn2ncc3c4ccccc4n(Cc4ccccc4)c3c2=O)cc1,8,81
Cn1c(=O)c2c(SCc3cccc(F)c3)nc(-c3ccc(F)cc3)nc2n(C)c1=O,18,83
CC(C)c1ccc(OC(=O)c2cc(-c3ccc4c(c3)OCCO4)on2)cc1,.,83
O=C(OCc1cccs1)c1ccco1,-20,100
CSc1cccc(NC(=O)c2ccc(CN3CCOCC3)cc2)c1,5,91
CCN(CC)c1ccc2c(C)c(CO)c(=O)oc2c1,-44,102
O=C(O)CCC(=O)OC[C@@H](NC(=O)C(Cl)Cl)[C@H](O)c1ccc([N+](=O)[O-])cc1,.,83
O=C(O)C(=O)/C=C(\O)c1ccccc1,.,93
C[C@H]1[C@H](NC(=O)/C(=N\OC(C)(C)C(=O)O)c2csc(N)n2)C(=O)N1S(=O)(=O)O,.,90
O=C(OC1CCCCC1=O)c1ccc2c(c1)C(=O)N(Cc1ccco1)C2=O (centres undefined),-3,101
CCCCN(CC)S(=O)(=O)c1ccc(C(=O)Nc2nnc(COC)o2)cc1,-3,-0.5*
Clc1ccc(OCCn2ccnc2)c(Br)c1,9,3.1*
Cc1cc(Cl)cc(C)c1OCCn1ccnc1,0,19
CC(=O)Nc1nonc1NC(C)=O,3,100
CN1c2ccccc2N(C)C1c1ccc(O)cc1,2,-1.2*
O=C(c1ccc2nc[nH]c2c1)N1CCN(C/C=C/c2ccccc2)CC1,28,99
O=C(Nc1ccc(SC(F)(F)F)cc1)n1ccc(C(F)(F)F)n1,.,4.9*
O=C(Cc1ccc(F)cc1)N1CCC(c2nc3c(nnn3Cc3ccc(Cl)cc3)c(=O)[nH]2)CC1,.,6.4*
CCCCN(CC)c1nc(N)c2c(N)nc(SCC(=O)O)cc2c1C#N,-15,6.2*
CC(C)c1ccc(S(=O)(=O)/N=C2/C=C(Sc3ncn[nH]3)C(=O)c3ccccc32)cc1,16,1.2*
Cc1noc(C)c1NC(=O)Nc1cc(C(F)(F)F)cc(C(F)(F)F)c1,-41,5.2*
CCN(C(=O)CSc1nc(C)cc(C)c1C(N)=O)C1CCS(=O)(=O)C1 (centres undefined),6,-1.2*
Cn1c(SCc2cc(=O)oc3cc(O)c(O)cc23)nc2ccccc21,67*,71

# High-throughput results deposited in PubChem BioAssay by ICCB-Longwood Screening Facility, Harvard Medical School.
